# Statin myotox sup: suppressors of simvastatin-induced myotoxicity in C2C12 myotubes. ATP luminescence, 48 h; scaled: DMSO 0, geranylgeraniol control 100. rescue of ATP level, % at 7.49 µM. 330,000 tested, 0.78% active. AID 602340;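 active means mean ATP rescue above about 67%, or every replicate alone reaching that limit, limit read from the data, passing the limit was not always enough; inconclusive means no clear call, values can overlap the other calls; inactive means mean under the limit and some replicate under it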;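 further: myotubes were challenged with 10 µM simvastatin during compound exposure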
# LMP1 NFkB inh: Epstein-Barr LMP1 NF-kappaB reporter inhibition | LMP1-induced NF-kappaB luciferase reporter cells, luminescence | inhibition, % at 12.5 µM | 350,000 tested, 0.69% active; in the data active means inhibition above about 41%; inconclusive means no clear call, values can overlap the other calls;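 further: 0% = neutral control wells and 100% = reference inhibitor control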
# Wnt act: activators of Wnt/beta-catenin signaling; activation, % at 9.35 µM; 300,000 tested, 1.2% active; Wnt/beta-catenin reporter cell assay, activator, plate reader; AID 743398; in the data active means activation above about 30%, passing the limit was not always enough; inconclusive means no clear call, values can overlap the other calls;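 further: 0% = neutral control wells and 100% = positive control wells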
# MITF act: activators of MITF-driven TRPM1 promoter activity in SK-MEL-5 cells. SK-MEL-5 TRPM1-promoter luciferase, 24 h; % of positive control, neutral wells = 0. activation, % at 12.5 µM. 300,000 tested, 0.75% active;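 active means mean activation of at least 80% with every replicate also reaching 80%; inconclusive means mean reaches 80% but some replicate falls short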;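 further: 0% = neutral control wells and 100% = parthenolide positive control wells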
# esBAF inh: blocks esBAF chromatin remodeling in mouse ES cells. 350,000 tested, 2% active. AID 602393. Bmi1-luciferase knock-in reporter, 24 h; 100% = twice the neutral-well signal. reporter increase, % at 12.5 µM; in the data active means activation above about 40%; inconclusive means no clear call, values can overlap the other calls;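 further: 0% = median of the plate's neutral control wells and 100% = double that signal; a rise in the Bmi1 reporter signal indicates esBAF inhibition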
# TRPM1 prom inh: MITF TRPM1 promoter inhibition in SK-MEL-5 cells; AID 488899; inhibition, % at 12.5 µM; SK-MEL-5 TRPM1 promoter luciferase, 24 h; 330,000 tested, 0.83% active;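 active means mean inhibition across replicates of 60% or more, whatever share of single replicates reaches that level; inconclusive means some that reach 60%, reason not given; inactive means mean inhibition across replicates below 60%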
# Starred values were filed as active, the others as inactive; ? = inconclusive; · = no result given. Compounds with a hit are over-represented: about 4% of the library has one in this group of screens.
SMILES,Statin myotox sup,LMP1 NFkB inh,Wnt act,MITF act,esBAF inh,TRPM1 prom inh
C[C@@H]1CN([C@@H](C)CO)C(=O)CCCn2nncc2CO[C@H]1CN(C)C(=O)Nc1cccc2ccccc12,7,-5,-2,·,0,·
COc1ccccc1OCCNC1CCCC1,160*,-3,-3,-8,0,5
CC(=NNC(=S)N1CCCCCC1)c1cccc2cccnc12,·,52*,-2,-50,·,51
COc1ccc(NC(=O)CC2C(=O)N(C)C(=S)N2Cc2ccc3c(c2)OCO3)cc1 (configuration not stated),-6,5,35*,3,-1,0
CC1CCN(Cc2c(C(=O)N/N=C/c3cc(Cl)ccc3O)nnn2-c2nonc2N)CC1,-15,35,-5,-36,-60,35
Cc1ccc(OCCN2C(=O)c3ccccc3C2=O)cc1,-12,2,·,13,9,-13
Cc1ccc(N(C(C)C(=O)NCc2ccncc2)S(C)(=O)=O)cc1C (configuration not stated),0,-3,-1,1,-5,1
CCN1CCN(c2ccc(S(=O)(=O)N3CCCCC3)cc2NC(=O)/C=C/c2cccc(OC)c2OC)CC1,·,-7,-17,-78,·,78*
O=c1cnn([C@@H]2O[C@H](CO)[C@@H](O)[C@H]2O)c(=O)[nH]1,-1,-2,·,17,16,-15
Cc1nc2nc(-c3ccccc3)cn2nc1C,-54,18,-2,14,-42,-19
CCOC(=O)c1c(C)[nH]c(C(=O)OCC(=O)NCc2ccc(F)cc2)c1C,-55,2,-1,4,16,-4
CN(C)c1ccc(C=c2c3ccccc3n3c2c2ccccc2[n+]3C)cc1,·,-5,-19,9,·,-12
COc1ccc(NC(=O)CSc2nc(C)cc(C)n2)c([N+](=O)[O-])c1,·,-2,·,13,·,-5
Fc1ccccc1/C=N/Nc1nc2ccccc2o1,60,-20,22,37,-8,-39
Cc1ccc(C(=O)Nc2nc3ccc(S(C)(=O)=O)cc3s2)o1,-25,-55,53*,·,36,-24
COC(=O)c1nn(-c2ccccc2)c(=O)cc1O,·,0,-2,2,·,2
O=c1oc(Cl)c(Cl)c2ccccc12,3,-8,-2,-89,7,90*
O=C(Nc1ccc2c(c1)OCCO2)C1CC(c2ccccc2Cl)=NO1 (configuration not stated),-2,-20,11,?,60*,-78
O=C(NCCc1ccccc1)C1CCC(CNc2nc(=S)[nH]c3ccccc23)CC1 (configuration not stated),3,-1,-3,-13,10,13
COc1ccc(S(=O)(=O)N2C[C@@H](O)COC[C@H]3O[C@@H](CC(=O)N[C@@H]4CCN(Cc5ccccc5)C4)CC[C@@H]32)cc1,-5,·,·,·,3,·
CN(C)c1ccc(NC(=S)NC23CC4CC(CC(C4)C2)C3)cc1,7,-67,1,40,67*,-44
O=C(NC(Cc1c[nH]c2ccccc12)C(=O)O)c1ccco1 (configuration not stated),84*,-1,-1,17,4,-13
CCc1ccc(Nc2ncc3c(n2)CC(C)CC3=O)cc1 (configuration not stated),·,-50,17,107*,·,-101
COc1ccc(/C=C2\N=C(C)OC2=O)cc1[N+](=O)[O-],·,46*,1,0,·,0
CCOC(=O)CCCCC(=O)c1[nH]c(=O)[nH]c1Cn1cnc2ccccc21,-4,-8,4,8,-2,-5
SMILES,Statin myotox sup,LMP1 NFkB inh,Wnt act,MITF act,esBAF inh,TRPM1 prom inh
CN1CCN(/N=C/c2ccc(Br)cc2)CC1,-11,-12,7,95*,40,-93
COc1ccc(C(=O)Cc2cc(OC)c(OC)cc2[N+](=O)[O-])c(OC)c1,-13,-10,11,30,52*,-26
CCC(NC(=O)c1cncc(Br)c1)c1ccccc1 (configuration not stated),12,1,31*,-3,-6,6
Cc1ccc(-n2nc3c(N4CCC(C(=O)NCCc5ccccc5C)CC4)nnc(C)c3c2C)cc1,-23,-3,1,-93,5,94*
COc1ccccc1CC(=O)Nc1cccc2c1CCCC2,·,1,-2,3,·,-9
O=C(NCc1cccs1)c1ccncc1,3,4,0,·,-1,3
